# Assay results published in PubChem BioAssay (EPA / NIEHS).
# Where “and” joins values, the source holds several entries; their conditions need not be identical. Equal values may be shown once. Calls of active or inactive are those of the source. Rule for the calls: active = hit-call score of the fitted dose curve at least 0.9, where 1 is the maximum; inactive = score below 0.9.
# Experiments:
# [1] = ATG_EGR_CIS: Attagene CIS-FACTORIAL HepG2 Assay for human Early Growth Response 1 (EGR1) (AID 2282938); conditions: HepG2 Attagene CIS-FACTORIAL EGR reporter mRNA; actives raise or lower the signal
# Method in brief: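 Endogenous TF activity in HepG2 liver cells was gauged through cis-promoter reporter constructs transiently transfected. After 24 h dosing, reporter mRNA was quantified by RT-PCR and capillary electrophoresis, and curves fitted in both directions versus DMSO.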
# [2] = ATG_M_19_CIS: Attagene CIS-FACTORIAL HepG2 Assay for M19 Transcription Factor (Internal Marker) (AID 2282939); conditions: HepG2 Attagene CIS-FACTORIAL M19 internal marker reporter; actives raise or lower the signal
# Method in brief: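 HepG2 cells transiently transfected with cis-regulated multiple reporter transcription units were dosed for 24 h; reporter mRNA was quantified by RT-PCR, 6-FAM primer-extension labelling, HpaI digestion and capillary electrophoresis, with bidirectional fitting against DMSO baseline.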
# [3] = ATG_ERE_CIS: Attagene CIS-FACTORIAL HepG2 Assay for Estrogen Response Element (ERE) (AID 2282940); conditions: HepG2 ERE cis-reporter, Attagene RNA transcript; actives raise or lower the signal
# Method in brief: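 HepG2 cells transiently transfected with cis-promoter-driven multiplexed reporter transcription units report endogenous TF activity. After 24 h compound exposure, reporter mRNA is quantified by RT-PCR with capillary electrophoresis fluorescence; bidirectional fitting versus DMSO baseline.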
# [4] = ATG_Ets_CIS: Attagene CIS-FACTORIAL HepG2 Assay for human Erythroblast Transformation Specific (ETS) (AID 2282941); conditions: HepG2 ETS cis-reporter transcription; AC50: actives raise or lower the signal unless noted; outcome: actives raise or lower the signal unless noted
# Method in brief: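 Endogenous transcription factor activity read as reporter mRNA via RT-PCR and capillary electrophoresis, with gain or loss fitted bidirectionally against DMSO. Human HepG2 liver cells, transiently transfected CIS reporter constructs, 24 h exposure.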
# [5] = biological target: Hepatocyte nuclear factor 3-beta (Homo sapiens) (UniProt Q9Y261); test: ATG_FoxA2_CIS: Attagene CIS-FACTORIAL HepG2 Assay for human Forkhead box A2 (FOXA2) (AID 2282942); conditions: HepG2 cis-reporter transcription factor activity, 24 h; actives raise or lower the signal
# Method in brief: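 Endogenous transcription factor activity was read in HepG2 cells carrying transiently transfected cis-promoter reporter units. After 24 h dosing, reporter mRNA was quantified by RT-PCR and capillary electrophoresis, and values fitted bidirectionally versus DMSO.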
# [6] = ATG_GATA_CIS: Attagene CIS-FACTORIAL HepG2 Assay for human GATA Binding Protein (AID 2282944); conditions: HepG2 GATA cis-element reporter, Attagene multiplex mRNA; actives raise or lower the signal
# Method in brief: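 HepG2 cells transiently transfected with multiplexed cis-element reporter units reflecting endogenous transcription factor activity; reporter mRNA measured after 24 h dosing by RT-PCR, 6-FAM labeling, HpaI digestion and capillary electrophoresis. Bidirectional fitting versus DMSO baseline.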
# [7] = ATG_GLI_CIS: Attagene CIS-FACTORIAL HepG2 Assay for human Zinc Finger Protein GLI1 (AID 2282945); conditions: HepG2, Attagene cis-factorial reporter mRNA, GLI element; actives raise or lower the signal
# Method in brief: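 Bidirectional curve fits relative to DMSO, using reporter mRNA levels from RT-PCR plus capillary electrophoresis. Cells were HepG2 transiently carrying cis-regulated reporter constructs, harvested 24 h after dosing.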
# [8] = ATG_GRE_CIS: Attagene CIS-FACTORIAL HepG2 Assay for human Glucocorticoid Response Elements (GRE) (AID 2282947); conditions: HepG2 GRE cis-reporter, Attagene multiplex mRNA; AC50: actives raise or lower the signal unless noted; outcome: actives raise or lower the signal unless noted
# Method in brief: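 Multiplexed cis-reporter mRNA induction, HepG2, 24 h post-dose. RT-PCR, FAM-labelled, HpaI-digested amplicons by CE. Bidirectional fit vs DMSO.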
# [9] = ATG_M_32_CIS: Attagene CIS-FACTORIAL HepG2 Assay for M32 Transcription Factor (Internal Marker) (AID 2282949); conditions: HepG2 Attagene cis-factorial M32 reporter, mRNA; actives raise or lower the signal;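 note: background control marker of the multiplexed CIS panel rather than a real target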
# Method in brief: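 Transient MRTU transfection of HepG2; 24 h compound treatment; TriZol RNA, oligo(dT) RT, reporter PCR, 6-FAM primer extension, HpaI cut, CE. Gain/loss of signal vs DMSO.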
# [10] = ATG_M_06_CIS: Attagene CIS-FACTORIAL HepG2 Assay for M06 Transcription Factor (Internal Marker) (AID 2282950); conditions: HepG2 Attagene CIS-FACTORIAL M06 internal marker reporter; actives raise or lower the signal
# Method in brief: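 HepG2 cells transiently transfected with cis-regulated multiple reporter transcription units were exposed to chemical for 24 h; reporter mRNA was quantified by RT-PCR, 6-FAM primer labelling, HpaI digestion and capillary electrophoresis, fitted bidirectionally against DMSO.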
# [11] = biological target: Hypoxia-inducible factor 1-alpha (Homo sapiens) (UniProt Q16665); test: ATG_HIF1a_CIS: Attagene CIS-FACTORIAL HepG2 Assay for human Hypoxia Inducible Factor 1 (HIF1A) (AID 2282951); conditions: HepG2 Attagene cis-factorial HIF1a reporter transcription; actives raise or lower the signal
# Method in brief: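 Measures endogenous transcription-factor activity through cis-regulated reporter mRNA in HepG2. Cells dosed 24 h; transcripts quantified by RT-PCR with 6-FAM-labelled products separated by capillary electrophoresis; DMSO serves as negative control.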
# [12] = biological target: Hepatocyte nuclear factor 6 (Homo sapiens) (UniProt Q9UBC0); test: ATG_HNF6_CIS: Attagene CIS-FACTORIAL HepG2 Assay for human Hepatocyte Nuclear Factor 6 (HNF6) (AID 2282952); conditions: HepG2 Attagene cis-factorial HNF6 reporter transcription; actives raise or lower the signal
# Method in brief: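 Twenty-four-hour chemical treatment of reporter-transfected HepG2 cells precedes RNA isolation, DNase-treated reverse transcription and PCR of reporter sequences. Labelled fragments are sized by capillary electrophoresis and fitted bidirectionally versus DMSO.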
# [13] = biological target: Heat shock factor protein 1 (Homo sapiens) (UniProt Q00613); test: ATG_HSE_CIS: Attagene CIS-FACTORIAL HepG2 Assay for human Heat Shock Transcription Factor 1 (HSE) (AID 2282953); conditions: HepG2 HSE cis-reporter, Attagene RNA transcription; actives raise or lower the signal
# Method in brief: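 HepG2 cells transiently transfected with multiple reporter transcription units under cis-regulatory promoter control, measuring endogenous transcription factor activity. After 24 h chemical exposure, reporter mRNA quantified by RT-PCR, fluorescent labelling, HpaI digestion and capillary electrophoresis; bidirectional fit versus DMSO.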
# [14] = ATG_MRE_CIS: Attagene CIS-FACTORIAL HepG2 Assay for human Metal Responsive Element (MRE) (AID 2282954); conditions: HepG2 MRE cis-reporter transcription, Attagene multiplex; actives raise or lower the signal
# Method in brief: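 Multiplexed cis-reporter assay in human HepG2 liver cells, 24 h incubation with test chemical. Reporter transcripts measured by RT-PCR and capillary electrophoresis; values from bidirectional curve fitting versus DMSO.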
# [15] = ATG_PBREM_CIS: Attagene CIS-FACTORIAL HepG2 Assay for human Phenobarbital-responsive Enhancer Module (PBREM) (AID 2282955); conditions: HepG2 PBREM cis-reporter, Attagene multiplexed transcription; actives raise or lower the signal
# Method in brief: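 Fluorescence of labelled reporter cDNA fragments, resolved by capillary electrophoresis, gives mRNA induction in transfected HepG2 cells treated for 24 h; DMSO serves as negative control and baseline.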
# [16] = biological target: Paired box protein Pax-6 (Homo sapiens) (UniProt P26367); test: ATG_Pax6_CIS: Attagene CIS-FACTORIAL HepG2 Assay for human Paired Box 6 (PAX6) (AID 2282956); conditions: HepG2 CIS-FACTORIAL PAX6 reporter transcription, RNA readout; actives raise or lower the signal
# Method in brief: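 Read-out is reporter transcript level, measured by RT-PCR with fluorescent primer extension and capillary electrophoresis after 24 h dosing of transfected HepG2 cells. Activity in either direction fitted relative to DMSO control.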
# [17] = ATG_PXRE_CIS: Attagene CIS-FACTORIAL HepG2 Assay for human Pregnane X Receptor Element (PXRE) (AID 2282957); conditions: HepG2 Attagene CIS-FACTORIAL PXRE reporter, mRNA; actives raise or lower the signal
# Method in brief: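 Bidirectional activity, baselined to DMSO, derived from reporter mRNA fluorescence (RT-PCR plus capillary electrophoresis) in HepG2 cells bearing cis-promoter reporter units, 24 h exposure.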
# [18] = ATG_ISRE_CIS: Attagene CIS-FACTORIAL HepG2 Assay for human Interferon Regulatory Factor 1 (IRF1) binding to an Interferon-Stimulated Response Element (ISRE) (AID 2282948); conditions: HepG2 ISRE cis-reporter (Attagene), mRNA transcription readout; actives raise or lower the signal
# Method in brief: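 Endogenous transcription factor activity read as reporter transcript abundance via RT-PCR and capillary electrophoresis. HepG2 cells transiently transfected, 24 h chemical exposure. Gain or loss fitted against DMSO baseline.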
# [19] = ATG_FoxO_CIS: Attagene CIS-FACTORIAL HepG2 Assay for human Forkhead box O (FoxO) (AID 2282943); conditions: HepG2 Attagene cis-reporter, FoxO element, mRNA; actives raise or lower the signal
# Method in brief: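 Human hepatoma HepG2 cells carry transiently introduced reporter transcription units controlled by cis promoter elements. Chemical treatment lasted 24 h, and mRNA signal was compared with DMSO.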
# Hepatocyte nuclear factor 3-beta (Homo sapiens), sequence (Q9Y261 whole entry, looked up): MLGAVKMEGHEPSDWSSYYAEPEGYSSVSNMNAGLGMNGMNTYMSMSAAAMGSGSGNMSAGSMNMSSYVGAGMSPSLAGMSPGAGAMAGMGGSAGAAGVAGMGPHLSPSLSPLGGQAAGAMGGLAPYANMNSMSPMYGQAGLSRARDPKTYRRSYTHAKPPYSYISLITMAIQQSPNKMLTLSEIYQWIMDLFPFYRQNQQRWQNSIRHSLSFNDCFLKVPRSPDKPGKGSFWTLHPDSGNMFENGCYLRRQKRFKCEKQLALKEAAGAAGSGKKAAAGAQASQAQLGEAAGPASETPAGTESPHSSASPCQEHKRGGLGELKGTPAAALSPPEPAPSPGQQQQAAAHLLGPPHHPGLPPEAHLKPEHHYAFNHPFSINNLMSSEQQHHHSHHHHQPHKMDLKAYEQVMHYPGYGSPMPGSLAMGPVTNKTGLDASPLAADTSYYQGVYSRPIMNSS
# Hypoxia-inducible factor 1-alpha (Homo sapiens), sequence (Q16665 whole entry, looked up): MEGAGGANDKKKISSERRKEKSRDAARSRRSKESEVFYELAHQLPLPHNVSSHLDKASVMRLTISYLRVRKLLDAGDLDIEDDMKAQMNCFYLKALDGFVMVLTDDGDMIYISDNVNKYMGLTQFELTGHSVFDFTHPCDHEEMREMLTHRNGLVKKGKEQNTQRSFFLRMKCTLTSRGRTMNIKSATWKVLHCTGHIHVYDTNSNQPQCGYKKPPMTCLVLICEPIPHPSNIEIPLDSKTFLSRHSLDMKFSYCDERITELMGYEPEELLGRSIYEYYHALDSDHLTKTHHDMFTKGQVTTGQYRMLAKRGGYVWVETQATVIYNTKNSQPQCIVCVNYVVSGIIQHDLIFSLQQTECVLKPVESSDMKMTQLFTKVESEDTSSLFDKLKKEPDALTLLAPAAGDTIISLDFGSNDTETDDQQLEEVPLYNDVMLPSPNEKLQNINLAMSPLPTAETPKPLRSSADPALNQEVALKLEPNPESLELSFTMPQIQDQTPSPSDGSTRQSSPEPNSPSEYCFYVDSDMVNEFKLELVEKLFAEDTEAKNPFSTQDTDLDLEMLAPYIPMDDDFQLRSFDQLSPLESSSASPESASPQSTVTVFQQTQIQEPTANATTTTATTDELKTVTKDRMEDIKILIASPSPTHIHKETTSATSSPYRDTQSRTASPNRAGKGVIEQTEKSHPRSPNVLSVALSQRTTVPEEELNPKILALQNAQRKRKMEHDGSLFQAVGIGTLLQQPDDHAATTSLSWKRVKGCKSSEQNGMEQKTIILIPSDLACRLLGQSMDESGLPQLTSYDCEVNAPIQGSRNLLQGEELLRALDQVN
# Paired box protein Pax-6 (Homo sapiens), sequence (P26367 whole entry, looked up): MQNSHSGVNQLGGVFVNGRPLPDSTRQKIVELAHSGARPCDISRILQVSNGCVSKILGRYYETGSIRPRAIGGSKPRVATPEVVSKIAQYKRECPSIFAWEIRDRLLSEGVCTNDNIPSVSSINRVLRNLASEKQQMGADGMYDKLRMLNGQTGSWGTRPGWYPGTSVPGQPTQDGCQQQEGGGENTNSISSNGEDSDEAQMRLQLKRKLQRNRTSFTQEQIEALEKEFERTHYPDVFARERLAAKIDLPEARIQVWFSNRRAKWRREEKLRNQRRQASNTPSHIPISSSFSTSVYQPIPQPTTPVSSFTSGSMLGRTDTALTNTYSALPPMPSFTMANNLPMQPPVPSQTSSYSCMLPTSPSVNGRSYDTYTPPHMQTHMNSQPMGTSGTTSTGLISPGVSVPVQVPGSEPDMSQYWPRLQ
# Hepatocyte nuclear factor 6 (Homo sapiens), sequence (Q9UBC0 whole entry, looked up, the tested form may be a part): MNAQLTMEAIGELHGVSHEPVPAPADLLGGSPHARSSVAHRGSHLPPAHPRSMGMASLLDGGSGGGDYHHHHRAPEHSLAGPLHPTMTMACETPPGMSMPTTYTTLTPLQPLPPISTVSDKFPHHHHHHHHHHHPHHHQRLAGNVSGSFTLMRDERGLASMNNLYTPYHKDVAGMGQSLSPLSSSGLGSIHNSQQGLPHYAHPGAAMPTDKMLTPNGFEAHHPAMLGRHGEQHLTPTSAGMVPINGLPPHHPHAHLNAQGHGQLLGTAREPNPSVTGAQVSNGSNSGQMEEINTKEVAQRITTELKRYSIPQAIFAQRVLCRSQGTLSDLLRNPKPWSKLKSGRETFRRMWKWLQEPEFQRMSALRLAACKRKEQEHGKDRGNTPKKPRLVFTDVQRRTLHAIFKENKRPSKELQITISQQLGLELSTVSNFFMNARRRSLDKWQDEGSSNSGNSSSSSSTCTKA
# Heat shock factor protein 1 (Homo sapiens), sequence (Q00613 whole entry, looked up): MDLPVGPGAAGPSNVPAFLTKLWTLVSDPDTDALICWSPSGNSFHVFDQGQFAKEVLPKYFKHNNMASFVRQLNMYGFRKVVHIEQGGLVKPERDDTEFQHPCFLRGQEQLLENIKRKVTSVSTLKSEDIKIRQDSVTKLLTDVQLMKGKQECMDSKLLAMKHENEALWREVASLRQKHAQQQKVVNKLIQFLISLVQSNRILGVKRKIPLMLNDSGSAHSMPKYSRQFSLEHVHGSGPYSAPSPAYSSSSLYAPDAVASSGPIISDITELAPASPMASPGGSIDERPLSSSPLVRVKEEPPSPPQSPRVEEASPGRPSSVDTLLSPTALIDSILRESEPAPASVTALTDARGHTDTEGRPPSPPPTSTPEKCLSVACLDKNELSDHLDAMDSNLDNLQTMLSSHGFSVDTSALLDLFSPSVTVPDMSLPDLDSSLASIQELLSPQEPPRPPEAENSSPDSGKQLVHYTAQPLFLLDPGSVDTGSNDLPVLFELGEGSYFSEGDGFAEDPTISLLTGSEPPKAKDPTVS
smiles,measurement,setting,value
FC(F)(F)C(F)(F)C(F)(F)C(F)(F)I,outcome,[1],inactive
same,outcome,[2],inactive
same,outcome,[3],inactive
same,outcome,[4],inactive
same,outcome,[5],inactive
same,outcome,[6],inactive
same,outcome,[7],inactive
same,outcome,[8],inactive
same,outcome,[9],inactive
same,outcome,[10],inactive
same,outcome,[11],inactive
same,outcome,[12],inactive
same,outcome,[13],inactive
same,outcome,[14],inactive
same,outcome,[15],inactive
same,outcome,[16],inactive
same,outcome,[17],inactive
O=CC(F)(F)C(F)(F)C(F)(F)F,outcome,[1],inactive
same,outcome,[2],inactive
same,outcome,[3],inactive
same,outcome,[4],inactive
same,outcome,[5],inactive
same,outcome,[6],inactive
same,outcome,[7],inactive
same,outcome,[8],inactive
same,outcome,[18],inactive
same,outcome,[9],inactive
same,outcome,[10],inactive
same,outcome,[11],inactive
same,outcome,[13],inactive
same,outcome,[14],inactive
same,outcome,[16],inactive
same,outcome,[17],inactive
O=c1cc(-c2ccccc2)oc2ccc3ccccc3c12,outcome,[1],inactive
same,outcome,[2],inactive
same,AC50,[3],1.19 µM (active) and 521 nM (active)
same,outcome,[4],inactive
same,outcome,[5],inactive
same,outcome,[19],inactive
same,outcome,[6],inactive
same,outcome,[9],inactive
same,outcome,[10],inactive
same,outcome,[11],inactive
same,outcome,[12],inactive
same,outcome,[13],inactive
same,outcome,[14],inactive
same,outcome,[15],inactive
same,outcome,[16],inactive
same,AC50,[17],1.08 µM (active) and 2.24 µM (active)
CC1COCc2cc3c(cc21)C(C)(C)C(C)C3(C)C (stereo unspecified),AC50,[1],152 µM (active)
same,outcome,[2],inactive
same,outcome,[3],inactive
same,outcome,[4],inactive
same,outcome,[5],inactive
same,outcome,[19],inactive
same,AC50,[6],158 µM (active)
same,outcome,[8],inactive
same,outcome,[18],inactive
same,AC50,[9],163 µM (active)
same,outcome,[10],inactive
same,outcome,[11],inactive
same,outcome,[12],inactive
same,AC50,[13],147 µM (active)
same,AC50,[14],144 µM (active)
same,AC50,[16],160 µM (active)
same,AC50,[17],1.23 µM (active)
